Sampled rows, rich in hits. Any-hit rate of the full collection: about 3.1%.
KKLEB tox – cytotoxicity in KKLEB CF airway cells, primary screen, cytotoxicity control for CF NF-kB inhibitor project, cell-based, uHTS, fluorescence assay plates. activity change (cytotoxicity), % at 5 µM. KKLEB CF airway cells viability, ATPlite luminescence, overnight; stronger effect = lower value; cells stimulated with P. aeruginosa culture filtrate. 360,000 tested, 0.36% active. AID 602141, 2011;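 active = corrected activity change at or below -50% at 5 µM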
PPC-1+TRAIL kill – compounds killing PPC-1 cancer cells with TRAIL present, primary screen, TRAIL potentiator project, ATPLite luminescence, uHTS; cell killing (% activity), % at 4 µM or 5 µM; AID 1443, 2008; 220,000 tested, 0.41% active; PPC-1 cells + TRAIL, ATPLite viability luminescence;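 active = cell killing above 50% in the first pass at 4 µM, then a duplicate retest at 5 µM averaging 50% or more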;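 also: plate controls were cells with TRAIL plus DMSO for no effect and medium-only wells lacking cells for full effect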
Peg3 prom inh – Peg3 promoter-driven luciferase inhibitors, primary screen, cell-based, HeLa, luciferase luminescence; HeLa PEG-Prom luciferase reporter, overnight; AID 588405, 2011; 360,000 tested, 1.7% active; inhibition, % at 20 µM;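 active = inhibition of at least 50% at 20 µM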
CF NFkB inh – inhibitors of PAF-induced NF-kB signaling, primary screen, cell-based, GFP fluorescence, uHTS | KKLEB NF-kB-GFP reporter, GFP fluorescence overnight | inhibition, % at 5 µM | 360,000 tested, 0.86% active | AID 588850, 2011;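 active = at least 50% inhibition at 5 µM, scaled per plate between neutral and stimulator controls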;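 also: PAF is a Pseudomonas aeruginosa culture filtrate used as stimulus; plate controls were PAF-stimulated DMSO wells for no effect and unstimulated DMSO wells for full effect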
C8 TRAIL sens – viability loss with TRAIL in NB7+C8 cells, primary screen, TRAIL sensitizer project, cell-based, ATPlite luminescence; inhibition (viability loss, TRAIL sensitization), % at 10 µM; 360,000 tested, 1% active;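 active = compounds causing at least 50% loss of cell viability in the single-dose screen, relative to plate controls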
HIF-2a block – HIF-2a reporter inhibitors, primary screen, luminescence, 786-0 RCC cells; AID 624352, 2012; 360,000 tested, 0.72% active; 786-0 RCC cells HIF-2a reporter, luciferase luminescence, overnight; inhibition, % at 18.8 µM;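 active = inhibition of the luminescence signal of 40% or more relative to plate controls, in a single-dose primary screen at 18.75 µM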
An asterisk follows results filed as active; · = no result shown; ! = repeats disagree.

SMILES	KKLEB tox	PPC-1+TRAIL kill	Peg3 prom inh	CF NFkB inh	C8 TRAIL sens	HIF-2a block
Nc1c2c(nc3sc4c(c13)CCCCC4)CCCCC2	-35.8	3.5	-215.0	11.7	65.0*	-209.3
CC1CN(c2ccc([N+](=O)[O-])c(NCCOc3ccc(Cl)cc3)c2)CC(C)N1 (stereo not drawn)	-17.6	·	77.5*	-11.0	-2.8	-15.9
N#CC1=C(N)C(C#N)(C#N)C(c2cccnc2)C2CC(c3ccccc3)CC=C12 (stereo not drawn)	-22.5	8.9	12.0	69.1*	-4.2	15.7
O=C(O)c1cccc(N/N=C/c2cccc3ccccc23)c1	8.9	·	25.5	-1.1	21.4	38.2
CCc1ccc(-c2nc(NC(=O)c3ccc(OCC(=O)Nc4ccc(F)cc4)c(OC)c3)sc2C)cc1	0.0	4.7	11.4	-12.4	10.3	7.8
O=c1c2c(nc3cc(-c4ccc(Cl)cc4)[nH]n13)CCS2	12.1	41.0	-210.6	-37.9	50.8*	-130.7
Nc1ccc(-c2nc3ccc(-c4nc5ccccc5o4)cc3[nH]2)cc1	-76.3*	19.8	73.2*	37.4	4.7	-274.9
CCOC(=O)Cn1c(-c2ccccn2)nc2ccccc21	-2.8	14.6	15.0	-10.1	5.7	5.5
COc1ccc(/C=N/NC(=O)c2ccccc2NC(=O)c2ccco2)c(OC)c1	-11.3	-8.1	1.5	6.1	-0.3	10.2
O=C(Cc1cccc(C(F)(F)F)c1)Nc1cc(S(=O)(=O)N2CCOCC2)ccc1N1CCCC1	-4.3	·	-4.7	-4.5	-9.5	11.2
CC1(C)OC2CC3C4CCC5=CC(=O)CCC5(C)C4(F)C(O)CC3(C)C2(C(=O)CO)O1 (stereo not drawn)	3.4	·	-16.6	96.4*	3.4	12.9
COc1cc(Cl)c(C)cc1NC(=O)c1ccccc1NC(=O)CN1CCN(c2ccccn2)CC1	-6.4	·	91.2*	11.4	20.7	19.4
Cc1ccc(C(=O)N/N=C\c2ccccc2[N+](=O)[O-])cn1	9.9	·	-160.4	-1.0	51.8*	-186.1
COc1ccc(C2c3c(ncn(CCN4CCOCC4)c3=N)Oc3ccc4ccccc4c32)cc1 (stereo not drawn)	-14.3	2.9	60.3*	-13.6	4.6	20.2
CC1CC2(CCCC2)Nc2ccc(F)cc21 (stereo not drawn)	3.7	·	4.9	-4.5	14.6	9.8
O=C(Nc1nnc([C@@H]2C[C@H](O)[C@@H](CO)O2)s1)c1ccc(Oc2ccccc2)cc1	13.4	·	-17.9	-5.7	-5.6	-5.7
Cc1c(CN(C)C)c2c(n1C)C(=O)c1ccc(Br)cc1-2	-2.6	0.7	6.1	5.6	-2.5	11.6
S=c1[nH]nc(-c2cc(-c3ccccc3)n[nH]2)n1/N=C/C(Br)=C/c1ccccc1	-76.9*	-6.0	107.9*	104.4*	-20.3	26.4
Cc1cccc(C)c1NC(=O)C1CCN(S(C)(=O)=O)CC1	3.6	·	19.1	7.4	50.7*	6.3
Cc1cc(NC(=O)CCCN2C(=O)/C(=C/c3cccs3)SC2=S)no1	-14.0	-9.1	38.3	18.0	7.5	22.5
Cc1cc(Sc2nc(N)ncc2[N+](=O)[O-])ncn1	-2.2	32.3	78.9*	37.6	7.0	3.3
Cc1ccc(/C=C/C(=O)c2ccc(C)cc2)cc1	2.2	17.5	-196.4	-16.8	0.8	-152.5
Cc1ccc(C(=O)Nc2ccc(S(=O)(=O)NC3=NCCCCC3)cc2)cc1S(=O)(=O)N1CCOCC1	-0.1	·	24.4	9.4	-18.0	8.6
Brc1ccc(-c2nnc3sc(CN4CCc5ccccc5C4)cn23)cc1	-0.3	·	14.9	12.8	14.5	26.6
Nc1ccc(NC(=O)c2ccccc2)c2c1C(=O)c1ccccc1C2=O	-53.2*	1.9	31.5	61.3*	15.5	2.6
SMILES	KKLEB tox	PPC-1+TRAIL kill	Peg3 prom inh	CF NFkB inh	C8 TRAIL sens	HIF-2a block
CCCCCc1cc(=O)oc2c(C(CCN3CCCC(C)C3)c3ccc(N(C)C)cc3)c(OC)cc(OC)c12 (stereo not drawn)	-6.7	3.8	94.4*	25.7	28.5	-6.6
COC(=O)C1CCN(C(=O)CN2C(=O)NC3(CCC(C)CC3)C2=O)CC1 (stereo not drawn)	-18.2	·	9.8	-15.1	9.2	8.5
Cn1c(=N)n(CC(=O)O)c2ccccc21	6.7	0.6	10.8	-6.9	-1.4	2.7
COc1ccccc1NCC(=O)N/N=C/c1c(O)ccc2ccccc12	-17.3	·	56.0*	8.9	11.9	8.8
COc1ccc(C(=O)N/N=C/c2cccnc2)cc1	0.4	·	-62.0	-0.4	51.9*	-71.1
O=c1c(-c2ccco2)nc2ccccc2n1C(c1ccccc1)c1nc2ccccc2[nH]1 (stereo not drawn)	·	·	·	·	19.6	-171.9
C#CCOCCOCCOCCNc1nc(N2CCN(C(=O)CCCCCCCCCCNC(=O)[C@H]([C@@H](C)CC)n3cc(CCCCCN)nn3)CC2)nc(N2CCN(C(=O)CCCCCCCCCCNC(=O)[C@@H]([C@H](C)O)n3cc(C)nn3)CC2)n1	-28.6	·	98.2*	27.3	91.7*	-0.4
CN(C)c1ccc(N/C=C/C(=O)c2ccccc2)cc1	-34.7	17.8	10.8	-7.0	66.7*	-39.9
Cc1cc(C)c(S(=O)(=O)/N=C2/C=C(Sc3ncn[nH]3)C(=O)c3ccccc32)cc1C	-59.0*	47.9	106.0*	76.7*	-1.3	68.1*
COC(=O)C1=C(C)N(Cc2ccccc2)C(=NCc2cccc(C(F)(F)F)c2)N[C@H]1c1cccc(F)c1	-97.2*	·	99.7*	84.3*	48.5	9.8
Clc1ccc(OCCCNCc2ccccc2)c2ccccc12	-53.2*	·	93.0*	43.0	-4.4	-4.6
Cc1[nH]n(-c2ccccc2)c(=O)c1N=Nc1cccc(C(=O)O)c1	6.2	·	63.5*	-9.7	22.2	63.7*
N/C(=N\OC(=O)c1ccc(Cl)cc1)c1cccnc1	11.2	26.4	-176.3	-3.5	91.0*	-194.6
CCN(CC(=O)NCc1ccc(F)cc1)C(=O)C1CCN(S(=O)(=O)c2ccc(C(C)C)cc2)CC1	-2.5	·	5.0	6.0	6.5	21.5
COc1cc2c(cc1NC(=O)CSc1nc3cc(Cl)ccc3s1)oc1ccccc12	-59.8*	4.9	11.7	38.9	16.3	3.9
CCc1nnc(NC(=O)CSc2nc3c(cc2C#N)CCCC3)s1	-16.8	-35.1	-136.0	10.2	58.1*	-128.0
Cc1ccc(S(=O)(=O)n2nc(OC(=O)c3c(-c4ccccc4Cl)noc3C)cc2N)cc1	-4.8	8.5	17.4	26.9	-5.8	17.4
CSc1ccc(NC(=O)NN(c2ccccc2)C2CCS(=O)(=O)C2)cc1 (stereo not drawn)	-2.5	·	-19.7	-5.3	-16.7	-25.6
Cc1cccc(C)c1C(O)c1ncc(-c2ccccc2Cl)[nH]1 (stereo not drawn)	1.5	·	3.3	18.9	-15.6	-5.4
CN(C(=O)c1cc(S(=O)(=O)N2CCCCC2)c[nH]1)C1CCCCC1	-11.5	·	14.6	-2.7	-4.6	19.3
CN(C)CCCNc1cc(O)c2ncccc2c1	-1.2	·	80.9*	35.2	45.2	17.1
NC(Cc1ccc(C(F)(F)F)cc1)c1csc(Nc2cc(Oc3ccccc3)ncn2)n1 (stereo not drawn)	-93.8*	·	105.6*	90.6*	23.9	11.4

Assay outcomes deposited in PubChem BioAssay by Sanford-Burnham Center for Chemical Genomics.
